Sampled rows, rich in hits. Any-hit rate of the full collection: about 1.2%.
EPAC1 ag: qHTS for Agonist of cAMP-regulated guanine nucleotide exchange factor 3 (EPAC1): primary screen; Rap guanine nucleotide exchange factor 3 (Homo sapiens), O95398; EPAC1 agonist qHTS, biochemical assay; response scale: 100% = response to 6.5 mM cAMP; Potency, µM (titrated, usually from 154 µM), for the others: at the top dose activation, most hits filed as activators; hit rate 0.073% among 360,000; AID 720707, 2013; note: nearly all actives have a fitted effect of over 60% in size
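Compounds were pinned as a concentration titration into mixtures of EPAC1 (100 nM), BODIPY-GDP-loaded Rap1B (250 nM) and GDP (50 uM). After 5 min at room temperature, fluorescence was followed for 30 min; activity was scaled to 6.5 mM cAMP.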
VDR inh: Inhibitors of the vitamin D receptor (VDR): qHTS | AID 504847, 2011 | Potency, µM, for the others: max response, negative = inhibition, usual class: inhibitors | VDR-SRC2-3 peptide fluorescence polarization, 2 h | hit rate 0.93% among 400,000; note: % is set by controls: 0 for no effect and ±100 for the full control effect
Target sequence (P11473 whole entry, looked up): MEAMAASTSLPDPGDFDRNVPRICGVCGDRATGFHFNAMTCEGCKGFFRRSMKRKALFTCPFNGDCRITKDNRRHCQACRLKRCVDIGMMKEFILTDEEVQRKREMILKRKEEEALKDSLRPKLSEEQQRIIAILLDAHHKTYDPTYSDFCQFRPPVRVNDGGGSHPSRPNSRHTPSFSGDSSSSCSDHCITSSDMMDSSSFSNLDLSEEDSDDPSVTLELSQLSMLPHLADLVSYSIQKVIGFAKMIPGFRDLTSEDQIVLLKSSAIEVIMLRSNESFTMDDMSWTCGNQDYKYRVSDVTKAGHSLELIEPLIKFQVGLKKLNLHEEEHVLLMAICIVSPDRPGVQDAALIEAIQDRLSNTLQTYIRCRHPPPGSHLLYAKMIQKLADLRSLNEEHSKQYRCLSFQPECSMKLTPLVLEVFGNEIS
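Measured by FP: displacement of SRC2-3 coactivator peptide from VDR by library compounds, following a two-hour ambient incubation.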
USP1-UAF1 inh: Inhibitors of USP1/UAF1: Primary Screen. Ubiquitin carboxyl-terminal hydrolase 1 (Homo sapiens), O94782. recombinant USP1/UAF1, Ub-Rhodamine cleavage fluorescence. Potency, µM (titrated, usually from 57.1 µM), without a hit: at the top dose activity change, negative = inhibition, usual class: inhibitors. hit rate 0.23% among 390,000; note: % is set by controls: 0 for no effect and ±100 for the full control effect; nearly all actives have a fitted effect of over 60% in size
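USP1/UAF1 complex at 1 nM was preincubated with compound for 15 min at room temperature, then Ub-Rho substrate (150nM final) was added. Fluorescence (480/540 nm) was read kinetically, 6 reads every 60 seconds.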
EPAC2 antagonist: qHTS for Antagonist of cAMP-regulated guanine nucleotide exchange factor 2 (EPAC2): primary screen. Potency, µM (doses to about 114 µM), inactives show at the top dose activity, negative = inhibition, actives largely listed as inhibitors. hit rate 0.18% among 360,000. EPAC2 GEF exchange of Rap1B-BODIPY-GDP, fluorescence. Rap guanine nucleotide exchange factor 4 (Homo sapiens), Q8WZA2. AID 720708, 2013; note: % is set by controls: 0 for no effect and ±100 for the full control effect; nearly all actives have a fitted effect of over 45% in size
EPAC2 agonist: qHTS for Agonist of cAMP-regulated guanine nucleotide exchange factor 4 (EPAC2): primary screen | Rap guanine nucleotide exchange factor 4 (Homo sapiens), Q8WZA2 | Potency, µM (top dose mostly 154 µM), inactives show at the highest dose activation, usual class: activators | AID 720711, 2013 | EPAC2 activation, biochemical qHTS; response scale: 100% = 6.5 mM cAMP response | hit rate 0.079% among 360,000; note: nearly all actives have a fitted effect of over 50% in size
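Each well held 100 nM EPAC2, 250 nM RAP1B-BODIPY-GDP and 50 uM GDP. Fluorescence, read at 5-min intervals to 30 min, was referenced to a 6.5 mM cAMP positive control.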
EPAC1 antag: qHTS for Antagonist of cAMP-regulated guanine nucleotide exchange factor 3 (EPAC1): primary screen; EPAC1 GEF assay, Rap1b-BODIPY-GDP exchange fluorescence; Potency, µM (doses to about 115 µM), inactives show at the highest dose activity change, negative = inhibition, hits mostly inhibitors; hit rate 0.14% among 360,000; AID 720709, 2013;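 note: plate controls were vehicle for no effect and positive control for full effect; nearly all actives have a fitted effect of over 50% in size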
VDR confirm: qHTS for Inhibitors of the vitamin D receptor (VDR): Hit Validation in Primary Screen; VDR-coactivator inhibition assay, qHTS confirmation; hit rate 89% among 840; shares compounds with VDR inh; Potency, µM, actives largely listed as inhibitors
VDR FP fluor: qHTS for Inhibitors of the vitamin D receptor (VDR): Hit Validation using a Fluorescein Assay | hit rate 48% among 840 | shares compounds with VDR inh | Potency, µM (doses to about 57.1 µM), for the others: at the top dose activity change, negative = inhibition, most hits filed as inhibitors | VDR-coactivator binding, fluorescein fluorescence polarization
VDR bla reporter: qHTS for Inhibitors of the vitamin D receptor (VDR): Hit Validation using a Beta-Lactamase Assay. Potency, µM (highest dose often 46.1 µM), without a hit: at the top dose activity change, negative = inhibition, usual class: inhibitors. hit rate 23% among 840. shares compounds with VDR inh. VDR beta-lactamase reporter cells, FRET ratio; cells co-treated with VDR agonist LG190178; note: % is set by controls: 0 for no effect and ±100 for the full control effect
VDR viability: qHTS for Inhibitors of the vitamin D receptor (VDR): Hit Validation using a Cytotoxicity Assay; shares compounds with VDR inh; cytotoxicity counter-screen, cell viability, qHTS; Potency, µM (doses to about 48.3 µM), without a hit: at the top dose activity change, negative = cytotoxicity, actives largely listed as cytotoxic; hit rate 18% among 840;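 note: plate controls were DMSO for no effect and high-concentration cycloheximide for full effect; nearly all actives have a fitted effect of over 75% in size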
Starred values were filed as active, the others as inactive; ? = inconclusive; / = no result given; [ ] = dose if it differs, or a comment. Calls come from the whole dose curve; as a rule, active = well fitted curve in the direction sought with a large enough effect; inconclusive = small, poorly fitted or top-dose-only effect, or another doubt; inactive = no such curve, though single readings can be large; an effect the other way counts as inactive or inconclusive. Potency is the fitted concentration of half-maximal effect.

SMILES	EPAC1 ag	VDR inh	USP1-UAF1 inh	EPAC2 antagonist	EPAC2 agonist	EPAC1 antag	VDR confirm	VDR FP fluor	VDR bla reporter	VDR viability
O=C(Nc1ccc(OC(F)F)cc1)c1nc(S(=O)(=O)Cc2ccccc2F)ncc1Cl	/	/	/	/	/	/	6.31*	3.98µM*	16.4µM*	16.8µM*
Cc1ccc([C@@H]2CC=C(C(=O)O)[C@H](c3ccc(Br)cc3)N2S(=O)(=O)c2ccc(C)cc2)cc1	-20.6%	-10.0%	?	?	-1.6%	-16.0%	/	/	/	/
Cc1ccc(NC(=O)CSCc2ccco2)cc1	0.0%	-5.3%	-12.9%	-16.0%	0.3%	-2.1%	/	/	/	/
CSc1nnc(NC(=O)c2nc(S(=O)(=O)Cc3cccc(C)c3)ncc2Cl)s1	-8.9%	14.1µM*	-7.0%	5.4%	-5.5%	?	4.23*	?	5.8µM*	16.4µM*
Cc1ccc(C(C[N+](=O)[O-])n2nc(C)cc2C)cc1 (stereo unspecified)	3.1%	79.4µM*	-18.5%	16.7%	4.9%	1.4%	13.4*	8.91µM*	?	?
CCOC(=O)/C(=C\c1ccc(OC(F)F)cc1)C1=Nn2c(nnc2-c2ccc(Cl)cc2)SC1	-19.9%	15.8µM*	-20.5%	-26.6%	-14.1%	?	5.97*	?	16.4µM*	13µM*
O=C(NCCc1nc2ccccc2n1CCOc1cccc2ccccc12)C1CCCCC1	/	3.0%	/	/	/	/	/	/	/	/
O=c1[nH]c(/C=C/c2ccccc2Cl)c([N+](=O)[O-])c(=O)[nH]1	-2.4%	35.5µM*	?	-2.7%	5.1%	?	18.9*	11.2µM*	17.4%	25.7%
CO[C@@H]1c2cc(F)ccc2/C(=C\CCOC(=O)C/C=C/c2ccccc2)[C@H]1C	/	-6.0%	/	/	/	/	/	/	/	/
O=C(NC1CCCC1)c1ccc2nc(-c3ccco3)c(-c3ccco3)nc2c1	-4.0%	?	-14.7%	-8.2%	-17.5%	?	10*	3.16µM*	-1.5%	11.9%
CCS(=O)(=O)c1ccc2oc(Nc3ccc(C(C)C)cc3)nc2c1	-22.1%	39.8µM*	-26.4%	8.2%	-2.1%	-4.0%	8.44*	3.98µM*	-11.0%	20.5%
Fc1ccc(N=C2NN=C(c3cc(F)ccc3F)CS2)cc1	-0.6%	31.6µM*	?	-0.2%	8.2%	-8.7%	?	?	4.2%	?
COc1ccccc1NC(=O)CCC(=O)O	1.9%	3.4%	1.6%	6.9%	-12.7%	7.9%	/	/	/	/
O=C(c1cc(C(F)(F)F)cc(C(F)(F)F)c1)N1CCC2(CC1)CN(c1ncccn1)C2	/	-3.6%	/	/	/	/	/	/	/	/
Cc1cc(C)c(S(=O)(=O)c2ccccc2C)c(SCC(C)C)n1	0.8%	-0.7%	-26.1%	?	-12.2%	-19.3%	/	/	/	/
Clc1ccccc1-c1nnc2sc(-c3ccc(Br)o3)nn12	9.8%	-16.6%	-11.6%	-0.5%	7.8%	-2.6%	/	/	/	/
Cc1onc(-c2ccccc2)c1C(=O)Nc1nnc(COc2ccc(Cl)cc2)s1	13.4%	20µM*	-15.0%	-11.5%	6.6%	-22.3%	6.7*	?	-5.1%	-18.2%
Cc1ccc(NS(=O)(=O)c2cccc3cccnc23)c(Br)c1	6.1%	0.5%	-13.3%	-16.7%	8.6%	-6.3%	/	/	/	/
O=C(Nc1ccccc1)c1nc(S(=O)(=O)Cc2ccccc2F)ncc1Cl	/	/	/	/	/	/	2.51*	2.51µM*	3.26µM*	13.4µM*
CC1CCCN(S(=O)(=O)c2ccc(NC(=O)CNC3CCCC3)cc2)C1 (stereo unspecified)	-6.1%	5.5%	-2.9%	3.7%	-6.7%	?	/	/	/	/
COc1cccc(/C=C2\C(=O)N(c3cccc(C)c3)C(=O)c3ccccc32)c1	-0.4%	?	?	1.1%	-0.2%	1.1%	7.94*	3.16µM*	-11.8%	7.3%
COc1ccc(NC(=O)/C(Cl)=C(/Cl)S(=O)Cc2ccc(Cl)cc2)cn1 (stereo unspecified)	-0.7%	11.2µM*	?	-5.1%	-6.0%	-26.5%	4.23*	2.82µM*	1.84µM*	11.2µM*
NC(=O)COc1ccc(C(=O)/C=C2/C(=O)Nc3ccccc32)cc1	-1.0%	?	-30.4%	-2.2%	10.2%	-1.9%	?	?	23.9%	18.7%
Cc1ccc(C2CC(=O)Oc3cc(C)c(Cl)cc32)cc1 (stereo unspecified)	/	-12.5%	/	/	/	/	/	/	/	/
CCOC(=O)C1C(=O)NC(SCC(=O)Nc2nccs2)=C(C#N)C1c1ccccc1OCC (stereo unspecified)	9.7%	35.5µM*	?	-4.0%	5.5%	3.6%	11.9*	?	16.0%	?
COc1cccc(C(=O)NCCc2csc3nc(-c4ccccc4F)nn23)c1OC	/	8.6%	-4.4%	/	/	/	/	/	/	/
C=C1CCN(C(C(=O)O)C(C)C)S(=O)(=O)c2ccccc21 (stereo unspecified)	/	-13.4%	/	/	/	/	/	/	/	/
CCN1CCN(CC(O)COCCOc2ccc(Br)cc2)CC1 (stereo unspecified)	-5.2%	-23.5%	-11.8%	13.1%	2.5%	-13.5%	/	/	/	/
Cc1ccsc1/C=C1/C(=O)NN(c2ccccc2)C1=O	9.6%	-28.0%	2.6%	2.7%	7.4%	0.7%	/	/	/	/

Compound activity: PubChem BioAssay, National Center for Advancing Translational Sciences (NCATS)
